The values below come from PubChem BioAssay (NCATS).

Assay [1] can be described thus: Quantitative High-Throughput drug screen in 47 multiple myeloma cell lines against the NCATS MIPE library collection: KMS26_JCRB cell viability assay (AID 1918975). Note: nearly all actives have a fitted effect of over 45% in size. A digest of the protocol: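 Relative luminescence from CellTiter-Glo served as the viability signal, referenced to DMSO-treated (100%) and cell-free medium (0%) controls. Treatment lasted 48 hours at 37C with 500 cells per well.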

The nature of assay [2]: Quantitative High-Throughput drug screen in 47 multiple myeloma cell lines against the NCATS MIPE library collection: MMM1_PLB cell viability assay (AID 1918976). Note: nearly all actives have a fitted effect of over 35% in size. The procedure, abridged:
(§1)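 Inhibition of viability over 48 h was scored by ATP content (CellTiter-Glo) in 500-cell wells. Zero and full viability were defined by media-only and DMSO-only wells.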

Assay [3] in a line: Quantitative High-Throughput drug screen in 47 multiple myeloma cell lines against the NCATS MIPE library collection: NCIH929_DSMZ cell viability assay (AID 1918978). Note: nearly all actives have a fitted effect of over 35% in size. A digest of the protocol: as §1
A short description of assay [4]: Quantitative High-Throughput drug screen in 47 multiple myeloma cell lines against the NCATS MIPE library collection: OCIMY1_PLB cell viability assay (AID 1918979). Note: nearly all actives have a fitted effect of over 35% in size. The procedure, abridged: as §1
The nature of assay [5]: Quantitative High-Throughput drug screen in 47 multiple myeloma cell lines against the NCATS MIPE library collection: MM1R_ATCC cell viability assay (AID 1918981). Note: nearly all actives have a fitted effect of over 35% in size. A digest of the protocol:
as §1

Assay [6] can be described thus: Quantitative High-Throughput drug screen in 47 multiple myeloma cell lines against the NCATS MIPE library collection: KMS28PE_JCRB cell viability assay (AID 1918983). Note: nearly all actives have a fitted effect of over 35% in size. A digest of the protocol:
as §1

Assay [7] can be described thus: Quantitative High-Throughput drug screen in 47 multiple myeloma cell lines against the NCATS MIPE library collection: L363_DSMZ cell viability assay (AID 1918984). Note: nearly all actives have a fitted effect of over 40% in size. Particulars: L363 myeloma viability, CellTiter-Glo ATP luminescence, 48 h; viability (% of control): at 45.8 µM (top of the series). The procedure, abridged:
as §1
In general terms: In ATP-based viability assays light output follows the ATP content of the culture.

Assay [8] is described as follows: Quantitative High-Throughput drug screen in 47 multiple myeloma cell lines against the NCATS MIPE library collection: OCIMY7_PLB cell viability assay (AID 1918987). Note: nearly all actives have a fitted effect of over 65% in size. Particulars: OCI-MY7 myeloma viability, CellTiter-Glo ATP, 48 h; viability (% of DMSO): at 45.8 µM (top of the series). A digest of the protocol: as §1
The nature of assay [9]: Quantitative High-Throughput drug screen in 47 multiple myeloma cell lines against the NCATS MIPE library collection: OCIMY5_PLB cell viability assay (AID 1918988). Note: nearly all actives have a fitted effect of over 65% in size. The procedure, abridged: as §1
A short description of assay [10]: Quantitative High-Throughput drug screen in 47 multiple myeloma cell lines against the NCATS MIPE library collection: MOLP8_DSMZ cell viability assay (AID 1918977). Note: nearly all actives have a fitted effect of over 45% in size. A digest of the protocol:
as §1

The nature of assay [11]: Quantitative High-Throughput drug screen in 47 multiple myeloma cell lines against the NCATS MIPE library collection: MM1S_ATCC cell viability assay (AID 1918980). Note: nearly all actives have a fitted effect of over 45% in size. The procedure, abridged:
as §1

Assay [12] can be described thus: Quantitative High-Throughput drug screen in 47 multiple myeloma cell lines against the NCATS MIPE library collection: LP1_DSMZ cell viability assay (AID 1918982). Note: nearly all actives have a fitted effect of over 35% in size. The procedure, abridged:
as §1

The nature of assay [13]: Quantitative High-Throughput drug screen in 47 multiple myeloma cell lines against the NCATS MIPE library collection: KMS34_JCRB cell viability assay (AID 1918985). Note: nearly all actives have a fitted effect of over 40% in size. The procedure, abridged: as §1
Assay [14] can be described thus: Quantitative High-Throughput drug screen in 47 multiple myeloma cell lines against the NCATS MIPE library collection: SKMM1_PLB cell viability assay (AID 1919863). Note: nearly all actives have a fitted effect of over 35% in size. The note with it: SKMM1 myeloma viability, CellTiter-Glo ATP, 48 h; viability: active compounds read low. The procedure, abridged: as §1
Assay [15] in a line: Quantitative High-Throughput drug screen in 47 multiple myeloma cell lines against the NCATS MIPE library collection: XG6_PLB cell viability assay (AID 1919865). Note: nearly all actives have a fitted effect of over 40% in size. The procedure, abridged:
as §1

Assay [16] can be described thus: Quantitative High-Throughput drug screen in 47 multiple myeloma cell lines against the NCATS MIPE library collection: OPM1_PLB cell viability assay (AID 1918989). Note: nearly all actives have a fitted effect of over 40% in size. A digest of the protocol:
as §1

Assay [17] is described as follows: Quantitative High-Throughput drug screen in 47 multiple myeloma cell lines against the NCATS MIPE library collection: U266_ATCC cell viability assay (AID 1919864). Note: nearly all actives have a fitted effect of over 35% in size. The procedure, abridged:
as §1

A short description of assay [18]: Quantitative High-Throughput drug screen in 47 multiple myeloma cell lines against the NCATS MIPE library collection: XG1_PLB cell viability assay (AID 1919866). Note: nearly all actives have a fitted effect of over 35% in size. A digest of the protocol: as §1

The structures appear in SMILES notation. Inconclusive results are not listed. Values without a mark were called inactive. Active and inactive are the calls of the source. Calls come from the whole dose curve; as a rule, active = well fitted curve in the direction sought with a large enough effect; inconclusive = small, poorly fitted or top-dose-only effect, or another doubt; inactive = no such curve, though single readings can be large; an effect the other way counts as inactive or inconclusive.
Potency is the fitted concentration of half-maximal effect.

Consider `Cc1nc(C(=O)NCC(=O)O)c(O)c2ccc(Oc3ccccc3)cc12`, for which the Potency result in assay [1], in [3], in assay [4], in assay [5], in [6] and in assay [7] was “inactive” throughout. Moreover, the Potency entry in assay [8] and in [9] was “inactive” each time. Besides, the Potency in assay [2] is 0.0053 µM (active).

As for `N=C1SC(=Cc2ccc(-c3ccc4c(c3)C(=O)NC4=O)o2)C(=O)N1c1ccc(Br)cc1`, the Potency in assay [1] is 4.18 µM (active); in assay [2], 3.32 µM (active); in assay [10], 3.72 µM (active); in assay [4], 4.18 µM (active); in [11], 26.4 µM (active); in assay [5] it was 4.18 µM (active). For the same molecule, the Potency was 2.96 µM (active) in assay [12]; 4.69 µM (active) in assay [6]; 2.64 µM (active) in assay [13]; 2.96 µM (active) in assay [9]; 3.32 µM (active) in assay [14]; 1.66 µM (active) in [15]. Besides, the Potency result in assay [7] is “inactive”.

Consider `CCOc1ccccc1N=Nc1c(C)[nH]n(-c2nc(-c3ccccc3)cs2)c1=O`, for which the Potency in assay [1] was 4.18 µM (active); in assay [2] it was 8.33 µM (active); in [3], 0.264 µM (active); in assay [4], 7.43 µM (active); in assay [11], 13.2 µM (active); in assay [5] it was 3.32 µM (active). Moreover, the Potency in assay [9] is 1.18 µM (active); in assay [14], 2.96 µM (active); in assay [17] it was 8.33 µM (active). For the same molecule, the Potency result in assay [13] and in assay [16] was “inactive” in each case.

For `C#C[C@]1(O)CC[C@H]2[C@H]3CCc4cc(OC)ccc4[C@H]3CC[C@@]21C`, the Potency is 2.64 µM (active) in [1]; 18.7 µM (active) in assay [2]; 20.9 µM (active) in [11]; 16.6 µM (active) in assay [16]; 16.6 µM (active) in assay [15]. Moreover, the Potency entry in assay [10], in [4], in assay [6] and in assay [7] was “inactive” in each case.

For the molecule `CC1(C)[C@H]2CC[C@]3(C)[C@@H](C(=O)C=C4[C@@H]5C[C@@](C)(C(=O)O)CC[C@]5(C)CC[C@]43C)[C@@]2(C)CC[C@@H]1O`, the Potency result in assay [1], in [3], in [4], in assay [11], in [5] and in assay [16] was “inactive” each time. Further, the Potency entry in assay [15] and in [18] was “inactive” in each case. Further, the Potency is 3.72 µM (active) in [2], 18.7 µM (active) in [6] and 11.8 µM (active) in assay [14].

Consider `Cc1cc(OCCCS(C)(=O)=O)cc(C)c1-c1cccc(COc2ccc3c(c2)OC[C@H]3CC(=O)O)c1`, for which the Potency result in [1], in assay [4], in assay [13] and in assay [17] was “inactive” throughout. The Potency in assay [2] is 14.8 µM (active); in [3] it was 20.9 µM (active); in assay [5], 6.62 µM (active); in assay [12] it was 16.6 µM (active); in [6], 20.9 µM (active); in assay [8], 18.7 µM (active). Further, the Potency was 18.7 µM (active) in [16], 14.8 µM (active) in assay [14], 23.5 µM (active) in [15] and 16.6 µM (active) in assay [18].

Turning to `O=C(C=Cc1ccc(O)cc1)c1ccc(O)cc1O`, the Potency is 23.5 µM (active) in [1]; 5.9 µM (active) in assay [2]; 14.8 µM (active) in [10]; 23.5 µM (active) in assay [11]; 23.5 µM (active) in assay [6]; 4.69 µM (active) in assay [8]. In addition, the Potency was 14.8 µM (active) in assay [9], 20.9 µM (active) in assay [16], 23.5 µM (active) in [17] and 18.7 µM (active) in assay [15].

With `COc1ccc(-c2oc3c(CC=C(C)C)c(O)cc(O)c3c(=O)c2O)cc1`, the Potency is 16.6 µM (active) in [1]; 20.9 µM (active) in assay [2]; 10.5 µM (active) in assay [3]; 20.9 µM (active) in assay [5]; 5.9 µM (active) in assay [8]; 14.8 µM (active) in assay [9]. The Potency in assay [14] is 20.9 µM (active); in [17], 16.6 µM (active); in assay [15], 6.62 µM (active). Moreover, the Potency result in assay [4] and in assay [16] was “inactive” each time.

Turning to `Cc1ccc(C2=Nc3ccc(Cl)cc3OC2)cc1`, the Potency result in [1], in [3], in [4], in [5] and in assay [6] was “inactive” in each case. For the same molecule, the Potency is 18.7 µM (active) in [2]; 6.62 µM (active) in [13]; 1.32 µM (active) in assay [8]; 10.5 µM (active) in [16]; 9.35 µM (active) in assay [17]; 7.43 µM (active) in [15].

`Clc1ccc(COC(Cn2ccnc2)c2ccc(Cl)cc2Cl)c(Cl)c1` (stereo unspecified): the Potency in assay [1] was 23.5 µM (active); in [2], 16.6 µM (active); in assay [10] it was 18.7 µM (active); in assay [5], 23.5 µM (active); in assay [6] it was 18.7 µM (active); in [7] it was 20.9 µM (active). For the same molecule, the Potency in [9] was 26.4 µM (active); in [16] it was 18.7 µM (active); in assay [14] it was 20.9 µM (active); in assay [15] it was 18.7 µM (active).

As to `Nc1ccc(-c2ccc3ncc4ccc(=O)n(-c5cccc(C(F)(F)F)c5)c4c3c2)cn1`, the Potency is 0.0296 µM (active) in assay [1]; 0.0066 µM (active) in assay [2]; 0.0059 µM (active) in assay [10]; 0.0235 µM (active) in assay [4]; 0.0105 µM (active) in [11]; 0.0166 µM (active) in [6]. For the same molecule, the Potency in [13] is 0.0066 µM (active); in assay [8], 0.0209 µM (active); in assay [9], 0.0332 µM (active); in assay [14] it was 0.0053 µM (active); in assay [17] it was 0.372 µM (active).

On to `CNC(=O)c1cc(Oc2ccc(NC(=O)Nc3ccc(Cl)c(C(F)(F)F)c3)c(F)c2)ccn1`, for which the Potency in assay [1] is 23.5 µM (active); in [2], 8.33 µM (active); in assay [10], 13.2 µM (active); in assay [4] it was 23.5 µM (active); in assay [11], 2.09 µM (active); in assay [5], 20.9 µM (active). Besides, the Potency in assay [12] was 16.6 µM (active); in assay [6], 20.9 µM (active); in assay [14] it was 20.9 µM (active); in [15] it was 0.935 µM (active).

Consider `CC(C)(O)CC(=O)NCCn1ccc2ncnc(Nc3ccc(Oc4cccc(C(F)(F)F)c4)c(Cl)c3)c21`, for which the Potency was 26.4 µM (active) in [1]; 20.9 µM (active) in [2]; 26.4 µM (active) in [3]; 0.332 µM (active) in assay [11]; 26.4 µM (active) in [6]; 23.5 µM (active) in assay [13]. Further, the Potency in assay [8] was 13.2 µM (active); in assay [9] it was 1.18 µM (active); in assay [14], 23.5 µM (active); in assay [17], 16.6 µM (active). Besides, the Potency entry in assay [4] was “inactive”.
